Results reported in PubChem BioAssay (EPA / NIEHS).
“And” between values parts separate entries of the source, which are not always exact repeats. Equal values may be shown once. Some structures have more than one record in an assay (separate samples or runs), and their calls can disagree. The source made the active and inactive calls. Rule for the calls: active = hit-call score of the fitted dose curve at least 0.9, where 1 is the maximum; inactive = score below 0.9.

Tests used:
Settings in all cases: primary human HUVEC with PBMC; actives raise or lower the signal
[1] = BSK_LPS_PGE2: BioMAP Diversity Plus: LPS Assay for Prostaglandin E2 (PGE2) Biomarker Activity (AID 2283082);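 for AC50: secreted prostaglandin E2 measured by ELISA in LPS-stimulated co-culture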
In short: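 HUVEC plus PBMC co-culture stimulated with LPS; secreted PGE2 quantified by ELISA 24 h after chemical dosing. Activity fitted bidirectionally against DMSO as negative control and baseline; parallel SRB total-protein staining served as cytotoxicity check.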

[2] = read-out: Macrophage colony-stimulating factor (MCSF), CSF1 (gene 1435); assay: BSK_LPS_MCSF: BioMAP Diversity Plus: LPS Assay for Macrophage colony-stimulating factor (MCSF) Biomarker Activity (AID 2283083)
In short: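 HUVEC–PBMC co-culture, M-CSF measured by ELISA 24 h after chemical dosing. Fitted in both directions relative to DMSO as negative control; overt cytotoxicity assessed by SRB total-protein staining in parallel cultures.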

[3] = read-out: Tissue Factor, F3 (gene 2152); assay: BSK_LPS_TissueFactor: BioMAP Diversity Plus: LPS Assay for Tissue Factor Biomarker Activity (AID 2283084)
In short: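 Human umbilical vein endothelial cells co-cultured with PBMC were dosed with compound. Cell-surface CD142 was measured by ELISA 24 h later. Activity was fitted bidirectionally against DMSO, with SRB total-protein staining in parallel cultures for cytotoxicity.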

[4] = read-out: Tumor necrosis factor (Homo sapiens) (UniProt P01375); assay: BSK_LPS_TNFa: BioMAP Diversity Plus: LPS Assay for Tumour Necrosis Factor alpha (TNFa) Biomarker Activity (AID 2283085)
In short: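 Human umbilical vein endothelial cells co-cultured with PBMC were exposed to test chemical and TNFa measured by ELISA 24 h after dosing. Bidirectional curve fitting was done relative to DMSO as negative control and baseline.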

[5] = read-out: Vascular cell adhesion molecule 1 (VCAM1), VCAM1 (gene 7412); assay: BSK_LPS_VCAM1: BioMAP Diversity Plus: LPS Assay for Vascular cell adhesion molecule 1 (VCAM1) Biomarker Activity (AID 2283086)
In short: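 Human umbilical vein endothelial cells co-cultured with peripheral blood mononuclear cells under LPS stimulation were exposed to test chemical for 24 h. VCAM-1 levels were then measured by ELISA, with bidirectional curve fitting relative to DMSO as negative control and baseline.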

[6] = read-out: CD38, CD38 (gene 952); assay: BSK_SAg_CD38: BioMAP Diversity Plus: SAg Assay for CD38 Biomarker Activity (AID 2283087)
In short: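 Fluorescence ELISA of cell-surface CD38 served as the read-out, with either increase or decrease fitted against DMSO controls. Cells were a human umbilical vein endothelium plus PBMC co-culture under SEB/TSST-1 stimulation, measured 24 h after dosing.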

[7] = read-out: CD40, CD40 (gene 958); assay: BSK_SAg_CD40: BioMAP Diversity Plus: SAg Assay for CD40 Biomarker Activity (AID 2283088)
In short: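 HUVEC plus PBMC co-culture, superantigen-activated, with CD40 read by ELISA 24 h after dosing. Curves fitted in both directions against DMSO. Overt cytotoxicity checked by parallel SRB total-protein staining.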

[8] = read-out: CD69, CD69 (gene 969); assay: BSK_SAg_CD69: BioMAP Diversity Plus: SAg Assay for CD69 Biomarker Activity (AID 2283089);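 for AC50: cell surface CD69 protein quantified by ELISA with fluorescence detection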
In short: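 Primary human vascular co-culture (umbilical vein endothelium with peripheral blood mononuclear cells) exposed to test chemical for 24 h. CD69 levels quantified by fluorescence ELISA; DMSO served as negative control for bidirectional fitting.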

[9] = read-out: Monocyte Chemoattractant Protein-1 (MCP1), CCL2 (gene 6347); assay: BSK_SAg_MCP1: BioMAP Diversity Plus: SAg Assay for Monocyte Chemoattractant Protein-1 (MCP1) Biomarker Activity (AID 2283090)
In short: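 MCP-1 levels in the endothelial–PBMC SAg co-culture were quantified by ELISA at 24 h post-dosing; both increases and decreases versus DMSO scored. Cytotoxicity monitored by SRB total protein in parallel cultures.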

[10] = read-out: E-selectin (Homo sapiens) (UniProt P16581); assay: BSK_SAg_Eselectin: BioMAP Diversity Plus: SAg Assay for Eselectin Biomarker Activity (AID 2283091)
In short: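 Human umbilical vein endothelial cells co-cultured with peripheral blood mononuclear cells, SAg system. E-selectin is measured by ELISA 24 h after dosing and fitted bidirectionally against DMSO. Cytotoxicity is checked by SRB staining of parallel cultures.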

Measured: AC50

Chain of Tumor necrosis factor (Homo sapiens) (P01375 whole entry, looked up): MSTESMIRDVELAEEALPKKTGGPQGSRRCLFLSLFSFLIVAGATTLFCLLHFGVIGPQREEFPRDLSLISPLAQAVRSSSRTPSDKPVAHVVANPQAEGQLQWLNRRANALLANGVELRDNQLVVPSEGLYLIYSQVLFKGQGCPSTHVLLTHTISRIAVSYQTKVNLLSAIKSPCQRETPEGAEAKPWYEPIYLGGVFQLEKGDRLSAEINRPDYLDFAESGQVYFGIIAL
Chain of E-selectin (Homo sapiens) (P16581 whole entry, looked up): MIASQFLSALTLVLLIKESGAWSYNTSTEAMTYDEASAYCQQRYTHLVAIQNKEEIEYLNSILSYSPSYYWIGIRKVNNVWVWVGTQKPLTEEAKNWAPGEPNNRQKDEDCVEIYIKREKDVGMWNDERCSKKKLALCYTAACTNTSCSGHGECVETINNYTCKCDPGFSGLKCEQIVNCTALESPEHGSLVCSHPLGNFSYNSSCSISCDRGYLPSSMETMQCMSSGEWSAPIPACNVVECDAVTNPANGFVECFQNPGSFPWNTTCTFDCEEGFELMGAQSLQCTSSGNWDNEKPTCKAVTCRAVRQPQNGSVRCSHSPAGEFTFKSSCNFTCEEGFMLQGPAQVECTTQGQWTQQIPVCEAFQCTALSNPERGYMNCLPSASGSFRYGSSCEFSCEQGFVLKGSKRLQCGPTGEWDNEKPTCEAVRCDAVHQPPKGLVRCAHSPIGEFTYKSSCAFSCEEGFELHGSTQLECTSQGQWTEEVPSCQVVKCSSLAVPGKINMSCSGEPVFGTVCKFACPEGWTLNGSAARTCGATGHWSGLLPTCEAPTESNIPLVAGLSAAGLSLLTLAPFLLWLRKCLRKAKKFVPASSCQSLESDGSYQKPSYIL

CCCN(CCOc1c(Cl)cc(Cl)cc1Cl)C(=O)n1ccnc1
inactive: [3] | [5]
active: [1] 0.42 µM | [2] 20 µM | [4] 0.875 µM | [6] 30.7 µM | [7] 27.8 µM | [8] 14.9 µM | [9] 29.6 µM | [10] 20.6 µM

COC(=O)c1ccccc1CS(=O)(=O)NC(=O)Nc1nc(OC)cc(OC)n1
active: [8] 5.03 µM
inactive: all other assays above

CCC(C)Nc1c([N+](=O)[O-])cc(C(C)(C)C)cc1[N+](=O)[O-] (configuration not stated)
inactive: [1] | [3] | [4] | [9]
active: [2] 11.1 µM | [5] 22.8 µM | [6] 16.6 µM | [7] 30.7 µM | [8] 15.6 µM | [10] 11.9 µM

CC(C)(C)C(O)C(Oc1ccc(Cl)cc1)n1cncn1 (configuration not stated)
inactive: [1] | [2] | [3] | [4] | [5] | [6] | [7] | [8] | [9] | [10]
active: [1] 3.1 µM | [2] 20 µM | [6] 4.99 µM | [7] 8.99 µM | [10] 12.9 µM

Clc1ccccc1-c1nnc(-c2ccccc2Cl)nn1
inactive: all assays above

CC(C)N(C(=O)COc1nnc(C(F)(F)F)s1)c1ccc(F)cc1
active: [4] 12.6 µM
inactive: all other assays above

CN1CSC(=S)N(C)C1
active: [1] 3.85 µM | [2] 10.8 µM | [3] 13.7 µM | [4] 8.45 µM | [5] 18.3 µM | [6] 23.3 µM | [7] 20 µM | [8] 20 µM | [9] 15 µM | [10] 19.8 µM

O=S(=O)(O)C(F)(F)C(F)(F)C(F)(F)C(F)(F)C(F)(F)C(F)(F)C(F)(F)C(F)(F)F
active: [4] 15 µM | [7] 20 µM | [10] 20 µM
inactive: [1] | [2] | [3] | [4] | [5] | [6] | [7] | [8] | [9] | [10]

COC(=O)c1ccccc1S(=O)(=O)NC(=O)N(C)c1nc(C)nc(OC)n1
inactive: all assays above

CCN(CC)C(=O)SCc1ccc(Cl)cc1
active: [1] 7.03 µM
inactive: all other assays above

COP(=S)(OC)Oc1ccc([N+](=O)[O-])cc1
active: [1] 14.6 µM | [2] 15.4 µM | [6] 20 µM | [7] 13.8 µM | [8] 15.5 µM | [9] 14.5 µM | [10] 30.9 µM
inactive: [3] | [4] | [5]

ClC1C(Cl)C(Cl)C(Cl)C(Cl)C1Cl (configuration not stated)
inactive: [1] | [2] | [3] | [4] | [5] | [6] | [7] | [8] | [9] | [10]
active: [4] 13.3 µM | [5] 31.3 µM

[2H]C1([2H])[n+]2ccccc2-c2cccc[n+]2C1([2H])[2H]
inactive: all assays above

CCOc1nc(NC)nc(NC(=O)NS(=O)(=O)c2ccccc2C(=O)OC)n1
inactive: all assays above

O=[N+]([O-])/N=C1\NCCN1Cc1ccc(Cl)nc1
inactive: all assays above

O=C1c2ccccc2C(=O)N1SC(Cl)(Cl)Cl
active: [4] 32 µM
inactive: all other assays above

COc1nn(CSP(=S)(OC)OC)c(=O)s1
active: [1] 12.6 µM
inactive: all other assays above

CCS(=O)(=O)c1cccnc1S(=O)(=O)NC(=O)Nc1nc(OC)cc(OC)n1
active: [1] 2.31 µM | [4] 1.75 µM
inactive: all other assays above

O=C(O)CCCOc1ccc(Cl)cc1Cl
active: [1] 15.2 µM
inactive: all other assays above

O=C(O)C(F)(F)C(F)(F)C(F)(F)C(F)(F)C(F)(F)C(F)(F)C(F)(F)F
active: [1] 35.5 µM and 27.5 µM | [4] 9.76 µM
inactive: [1] | [2] | [3] | [4] | [5] | [6] | [7] | [8] | [9] | [10]

O=C(NC(=O)c1c(F)cccc1F)Nc1ccc(OC(F)(F)C(F)OC(F)(F)F)c(Cl)c1 (configuration not stated)
active: [6] 16.3 µM | [9] 32.2 µM | [10] 9.18 µM
inactive: all other assays above

CC[C@H](C)[C@H]1O[C@]2(C=C[C@@H]1C)C[C@@H]1C[C@@H](C/C=C(\C)[C@@H](O[C@H]3C[C@H](OC)[C@@H](O[C@H]4C[C@H](OC)[C@@H](O)[C@H](C)O4)[C@H](C)O3)[C@@H](C)/C=C/C=C3\CO[C@@H]4[C@H](O)C(C)=C[C@@H](C(=O)O1)[C@]34O)O2 (tested in a mixture with another compound)
active: [2] 9.77 µM | [4] 10.3 µM | [5] 6.17 µM | [6] 7.86 µM | [7] 5.74 µM | [8] 7.28 µM | [9] 5.58 µM | [10] 5.19 µM
inactive: [1] | [3]

Cc1cc(C)nc(NC(=O)NS(=O)(=O)c2ccccc2C(=O)OC2COC2)n1
active: [2] 0.331 µM
inactive: all other assays above

COc1cc(OC)nc(NC(=O)NS(=O)(=O)c2cc(NC=O)ccc2C(=O)N(C)C)n1
inactive: all assays above

N#Cc1c(Cl)c(Cl)c(Cl)c(C#N)c1Cl
active: [1] 0.148 µM | [2] 0.924 µM | [3] 0.332 µM | [4] 0.134 µM | [5] 0.773 µM | [6] 0.953 µM | [7] 0.459 µM | [8] 1.35 µM | [9] 1.68 µM | [10] 0.959 µM

CC(C)(C)C(O)/C(=C\c1ccc(Cl)cc1Cl)n1cncn1 (configuration not stated)
inactive: [3] | [4]
active: [1] 0.994 µM | [2] 20.6 µM | [5] 27.6 µM | [6] 27.5 µM | [7] 25.6 µM | [8] 15.8 µM | [9] 31.8 µM | [10] 27.3 µM
